Experimental data as given in PubChem BioAssay (Tox21).
Inconclusive results are not listed. A call without a number means that no potency is given here. Calls of active or inactive are those of the source. The call rests on the fitted dose curve; in most records, active means well fitted cell-killing curve with a large enough effect in the repeat runs; inconclusive means weak or mixed curves; inactive means flat fitted curve, though single readings scatter.

test: qHTS assay to identify small molecule antagonists of the TGF-beta/Smad signaling pathway - cell viability counter screen (AID 1346824); details: SBE-bla HEK293T viability, CellTiter-Glo luminescence; series mostly up to 76.8 µM; further: nearly all actives have a fitted effect of over 50% in size
Text: U.S. Tox21 Program National Center for Advancing Translational Sciences [NCATS] NIH Chemical Genomics Center [NCGC] U.S. Environmental Protection Agency [EPA] National Institutes of Environmental Health Sciences [NIEHS] National Toxicology Program [NTP] U.S. Food and Drug Administration [FDA] Tox21 Assay Overview: Transforming growth factor beta (TGF-beta) superfamily consists of a large number of structurally related dimeric proteins that act as hormones or local mediators in regulating a wide range of biological functions. This superfamily includes TGF-betas themselves, the bone morphogenetic proteins (BMPs) and the activins. These ligands induce oligomerization of serine/threonine receptor kinases and phosphorylate the cytoplasmic signaling molecules of Smad protein family. CellSensor SBE-bla HEK 293T cell line (Life Technologies, Carlsbad, CA), responsive to TGF-beta was used to screen Tox21 10K compound library for identification of agonists/antagonists of the Smad signaling pathway. This cell line contains a beta-lactamase reporter gene under control of the Smad binding element (SBE) stably integrated into HEK 293T cells. Also cytotoxicity of the compounds was tested in parallel by measuring the cell viability using CellTiter-Glo assay system in the same wells.
Tox21 Assay Protocol Summary: SBE-bla HEK 293T cells were dispensed at 4,000/well in 5 uL of assay medium into black wall/clear-bottom 1536-well plates using a Multidrop Combi (ThermoFisher Scientific, Waltham, MA) dispenser. After the assay plates were incubated at 37 C and 5% CO2 for an overnight, 23 nL of compounds dissolved in DMSO, positive controls or DMSO only was transferred to the assay plate by a Pintool station (Kalypsys, San Diego, CA). Compound transfer was followed by the addition of 1 uL of 0.25 ng/mL TGF-beta1 or assay buffer using two separate tips of Flying Reagent Dispenser (FRD, Aurora Discovery, San Diego, CA). The assay plates were incubated at 37 C and 5% CO2 for 5 hr. One uL of LiveBLAzer B/G FRET substrate (Life Technologies) was added using a Flying Reagent Dispenser (FRD, Aurora Discovery, San Diego, CA) and the plates were incubated at room temperature for 2 hr. Fluorescence intensity (405 nm excitation, 460 nm and 530 nm emissions) was measured using an Envision plate reader (PerkinElmer, Shelton, CT). For cytotoxicity read, 4 uL of CellTiter-Glo reagent (Promega Corporation, Madison, WI) was added to each well of the assay plates using FRD. After 30 min incubation at room temperature, the luminescence intensity was measured using ViewLux plate reader (PerkinElmer).

SMILES	Potency
CC(C)(O)c1ccc(CNC(=O)c2cccnc2Oc2ccc(F)cc2)cc1	inactive
O=C(OCCc1ccccc1)c1ccccc1	inactive
Cc1cc(C(=O)O)ccc1[N+](=O)[O-]	inactive
CCN(CC)CCNc1ccc(CNC=O)c2sc3ccc(OC)cc3c(=O)c12	inactive
O=C(O)c1ccc(S(=O)(=O)O)cc1C(=O)O	inactive
O[C@@H](COc1cccc2ncccc12)CN1CCN(C2c3ccccc3[C@@H]3[C@H](c4ccccc42)C3(F)F)CC1 (stereo not given in full)	inactive
CC(=O)[O][Al][O]C(C)=O	inactive
CCCCCCCCCOS(=O)(=O)O	inactive
COC(=O)c1ccc(I)cc1S(=O)(=O)NC(=O)Nc1nc(C)nc(OC)n1	inactive
CCOC(=O)NCCOc1ccc(Oc2ccccc2)cc1	inactive
CC(C)(C)OCC1CO1 (stereo not given)	inactive
C[C@@H]1C[C@H]2[C@@H]3CCC4=CC(=O)C=C[C@]4(C)[C@@]3(F)[C@@H](O)C[C@]2(C)[C@@]1(O)C(=O)COC(=O)c1ccncc1	inactive
CCC(=O)O[C@]1(C(=O)CCl)[C@@H](C)C[C@H]2[C@@H]3CCC4=CC(=O)C=C[C@]4(C)[C@@]3(F)[C@@H](O)C[C@@]21C	inactive
Nc1ncn([C@H]2C[C@H](O)[C@@H](CO)O2)c(=O)n1	inactive
Cc1cccc(Nc2ccccc2)c1	inactive
CC(=O)OC[C@H]1O[C@@H](n2ncc(=O)[nH]c2=O)[C@H](OC(C)=O)[C@@H]1OC(C)=O	inactive
O=[N+]([O-])c1cccc(S(=O)(=O)O)c1	inactive
CN1CCC(N(Cc2cccs2)c2ccccc2)CC1	inactive
CCOC(=O)C(F)(F)F	inactive
CCCCC(=O)OCC(=O)[C@H]1[C@H](C)C[C@H]2[C@@H]3C[C@H](F)C4=CC(=O)C=C[C@]4(C)[C@@]3(F)[C@@H](O)C[C@@]21C	inactive

SMILES	Potency
C/C=C/C=C/CO	inactive
COC(=O)C1=C(C)NC(COC(N)=O)=C(C(=O)OC(C)C)C1c1cccc(Cl)c1Cl (stereo not given)	inactive
COc1cc2nc(N3CCN(C(=O)C4COc5ccccc5O4)CC3)nc(N)c2cc1OC (stereo not given)	inactive
C#CCN(C)CCCOc1ccc(Cl)cc1Cl	inactive
C[N+](C)(C)CCOC(=O)CCC(=O)OCC[N+](C)(C)C	inactive
COc1ccc(C(=O)c2ccc(OC)cc2O)c(O)c1	inactive
Clc1ccc(Cn2c(CN3CCCC3)nc3ccccc32)cc1	inactive
CC(C)CC(=O)C1C(=O)c2ccccc2C1=O	inactive
COc1ccc(C(=O)Nc2nc3ccccc3c(NCc3ccccc3)c2C#N)cc1	inactive
CC1=CCCC(C)(C)C12CCC(C)O2 (stereo not given)	inactive
C#Cc1cccc(Nc2ncnc3cc(OCCOC)c(OCCOC)cc23)c1	inactive
CCC(C)O (stereo not given)	inactive
CCCCCCCCCCCCCCCCCCOS(=O)(=O)O	inactive
Nc1c(CC(=O)O)cccc1C(=O)c1ccc(Br)cc1	inactive
O=C(CS)Nc1ccccc1	inactive
CCCCCCc1ccc(-c2ccc(C#N)cc2)cc1	inactive
CCOc1ccc(N=Nc2ccc(/C=C/c3ccc(N=Nc4ccc(OCC)cc4)cc3S(=O)(=O)O)c(S(=O)(=O)O)c2)cc1	inactive
CNCCCN1c2ccccc2CCc2ccccc21	inactive
O=C1c2ccccc2S(=O)(=O)N1CCCCN1CCN(c2ncccn2)CC1	inactive
CCCCC1=NC2(CCCC2)C(=O)N1Cc1ccc(-c2ccccc2-c2nn[nH]n2)cc1	inactive
